Test results reported in PubChem BioAssay (Tox21).
Activity calls are given as the source filed them. Entries that show only a call come without a potency. Calls come from the whole dose curve; as a rule, active = well fitted activation curve with a large enough effect in the repeat runs; inconclusive = weak or mixed curves; inactive = flat fitted curve, though single readings scatter.

Test: A CellTox Green Cytotoxicity Assay to monitor cytotoxicity in HEK293 cells - 0 hour (AID 1224869); note: nearly all actives have a fitted effect of over 50% in size
Conditions: CellTox Green fluorescence; series mostly up to 76.8 µM
Text: National Center for Advancing Translational Sciences [NCATS]
NIH Chemical Genomics Center [NCGC]
U.S. Environmental Protection Agency [EPA]
National Institutes of Environmental Health Sciences [NIEHS]
National Toxicology Program [NTP]
Cell-based models are critical for drug discovery. Determining the natural cytotoxic effects resulting from test compounds is an essential research activity. A CellTox Green Cytotoxicity Assay to monitor cytotoxicity in real time of continues cell culture during 40 hours of the compound treatment was used to screen Tox21 10K library compounds in Hek293 cells. CellTox Green Cytotoxicity Assay is a nonlytic, homogeneous, biofluorescent method to measure cytotoxicity in cell culture after experimental manipulation. The assay system uses a proprietary asymmetric cyanine dye that is excluded from viable cells but preferentially stains the dead cell's DNA. […] Viable cells produce no appreciable increases in fluorescence. Therefore, the fluorescence signal produced by the binding interaction with dead cell DNA is proportional to cytotoxicity.
The mixture of Hek293 cell suspension and reagents were dispensed at 600cells/6 ul/well in 1536-well tissue culture treated black solid bottom plates using a Multidrop dispenser. After the assay plates were incubated at a 37 C/5% CO2 incubator for 5 hours, 23 nL of compounds dissolved in DMSO, positive and negative controls was transferred to the assay plate by a pintool work station. The plates were incubated at 37 C for 40 hours. The fluorescence intensity were measured at 0h, 8h, 16h, 24h, 32h and 40h time points using ViewLux plate reader during compound treatment.

SMILES | Potency
Oc1c(Cl)c(Cl)cc(Cl)c1Cl | inactive
Clc1ccc(-c2ccccc2)cc1 | inactive
CSCCCN=C=S | inactive
COP(N)(=S)OC | inactive
COC(=O)N(C(=O)N1CO[C@@]2(C(=O)OC)Cc3cc(Cl)ccc3C2=N1)c1ccc(OC(F)(F)F)cc1 | inactive
CC(C)CCCCCOC(=O)c1ccccc1C(=O)OCCCCCC(C)C | inactive
CC[C@H](C)[C@H]1O[C@]2(C=C[C@@H]1C)C[C@@H]1C[C@@H](C/C=C(\C)[C@@H](O[C@H]3C[C@H](OC)[C@@H](O[C@H]4C[C@H](OC)[C@@H](O)[C@H](C)O4)[C@H](C)O3)[C@@H](C)/C=C/C=C3\CO[C@@H]4[C@H](O)C(C)=C[C@@H](C(=O)O1)[C@]34O)O2 | inactive
CCOCn1c(-c2ccc(Cl)cc2)c(C#N)c(Br)c1C(F)(F)F | inactive
COc1ccc(OC)c(CC(C)N)c1 (stereo not given) | inactive
O=c1oc2ccccc2c(O)c1Cc1c(O)c2ccccc2oc1=O | inactive
COc1cc(C=O)cc2c1[C@H](COC(N)=O)[C@]1(OC(C)=O)ON2C[C@H]2[C@@H]1N2C(C)=O | inactive
C=CC(=O)N(C)C | inactive
CC(C)(COCC1CO1)COCC1CO1 (stereo not given) | inactive
COS(=O)(=O)c1ccc(C)cc1 | inactive
CC1(C)C(/C=C(\Cl)C(F)(F)F)C1C(=O)OC(C#N)c1cccc(Oc2ccccc2)c1 (stereo not given) | inactive
CC(Cl)CN(C)C (stereo not given) | inactive
Oc1ccc(C(c2ccc(O)cc2)(C(F)(F)F)C(F)(F)F)cc1 | inactive
Oc1ccc(I)cc1 | inactive
O=[N+]([O-])c1ccc(Oc2ccc(C(F)(F)F)cc2[N+](=O)[O-])cc1 | inactive
Nc1ccccc1C(=O)OC/C=C/c1ccccc1 | inactive

SMILES | Potency
CCc1cc(C)cc(CC)c1-c1c(OC(=O)C(C)(C)C)n2n(c1=O)CCOCC2 | inactive
CCN | inactive
Oc1ccccc1Br | inactive
ClC1=C(Cl)C2(Cl)C3C(Cl)C(Cl)CC3C1(Cl)C2(Cl)Cl (stereo not given) | inactive
CCCCCCCCCBr | inactive
CCOC(=O)OC1=C(c2cc(C)ccc2C)C(=O)NC12CCC(OC)CC2 (stereo not given) | inactive
CCOP(=S)(OCC)OC(Cl)C(Cl)(Cl)Cl (stereo not given) | inactive
CC(=O)Nc1ccc2c(c1)Cc1ccccc1-2 | inactive
CN(C)CCc1c[nH]c2cccc(O)c12 | inactive
N#CCCC(Br)(C#N)CBr (stereo not given) | inactive
CC[C@H]1C[C@@H]2C[C@H]3c4[nH]c5ccc(OC)cc5c4CCN(C2)[C@@H]13 | inactive
CCOc1cc(C(C)(C)C)ccc1C1COC(c2c(F)cccc2F)=N1 (stereo not given) | inactive
C=COCCCl | inactive
Cc1cc(C)cc(OP(=O)(Oc2cc(C)cc(C)c2)Oc2cc(C)cc(C)c2)c1 | inactive
NNC(=O)c1ccccc1 | inactive
CC(C)OS(C)(=O)=O | inactive
COc1ccc([N+](=O)[O-])cc1O | inactive
O=[N+]([O-])c1cc(C(F)(F)F)c(Cl)c([N+](=O)[O-])c1Cl | inactive
CN(CCCC(=O)c1cccnc1)N=O | inactive
CCCCCCCCCCCCBr | inactive
